NS1 function inh: influenza NS1 inhibition; AID 2326; 0.4% of 270,000 active; Potency, µM (series often up to 46.1 µM); calls by dose curve; also: actives are rising curves; nearly all actives have a fitted effect of over 50% in size
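Recovery from NS1-induced slow growth read by OD600 in budding yeast switched to galactose assay medium (pH 6.0, -URA) at 1:100 dilution. Compound 23 nl per well; the matching strain lacking NS1 serves as control.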
HCV inhibitor: HCV inhibition | 3.4% of 340,000 active | Potency, µM (series often up to 41.8 µM), hits mostly inhibitors | Huh7.5.1 HCVcc-Cre infection, luciferase reporter, 44 h
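Cells seeded at 1,000/well and cultured 4 h, then compounds added followed by HCVcc-Cre virus (~0.5 moi). After 44 h further culture, luciferase substrate was added, plates held 15 min at room temperature, and luminescence read for 15 sec.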
Pf growth 96h: P. falciparum growth inhibition at 96 hours; P. falciparum luciferase reporter growth, 96 h; Potency, µM (doses to about 28.7 µM), hits mostly inhibitors; 6.9% of 320,000 active; AID 504834
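Infected RBCs, 2% Hct / 0.05% parasitemia final; luciferase-reporter P. falciparum; cpd 96 h, 37 C, 5% CO2; luciferase detection reagent; luminescence.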
Pf growth 48h: P. falciparum growth inhibition at 48 hours (one generation) | P. falciparum luciferase growth in erythrocytes, 48 h | Potency, µM (doses to about 28.7 µM), usual class: inhibitors | 5.9% of 310,000 active | AID 504832
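Compounds are pin-transferred into medium, infected erythrocytes (2% hematocrit, 0.1% parasitemia final) are added, and plates sit one parasite generation at 37 C in 5% CO2. Detection reagent is then added and luminescence measured.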
Vaccinia Venus: vaccinia inhibition (Venus reporter); Vaccinia virus Venus reporter expression, fluorescence; Potency, µM (top dose mostly 36.5 µM), most hits filed as inhibitors; 0.46% of 330,000 active; AID 720580; calls by dose curve; tested in A549 cells; also: nearly all actives have a fitted effect of over 30% in size
Vaccinia mCherry: inhibitors of vaccinia virus infection (mCherry reporter signal); Vaccinia virus mCherry reporter infection, fluorescence; Potency, µM (series often up to 36.5 µM), actives largely listed as inhibitors; 0.63% of 310,000 active; calls by dose curve; tested in A549 cells; also: nearly all actives have a fitted effect of over 35% in size
Of the large screens only hits and unclear results are named; the others gave an inactive call. Only some compounds are listed: those with a hit (about 11% of all), similar ones and a draw of the others. Unless noted, calls follow the shape of the dose curve; as a rule, active = well fitted inhibition curve with a large enough effect; inconclusive = small, poorly fitted or top-dose-only effect, or another doubt; inactive = no such curve, though single readings can be large or run the other way.

COc1cc(/C=N/NC(=O)c2ccccc2Cl)ccc1Oc1ccc([N+](=O)[O-])cn1	HCV inhibitor 11µM, Pf growth 96h inconclusive (no result: NS1 function inh, Vaccinia Venus, Vaccinia mCherry)
O=C(CN1CCN(c2ccc(Cl)cc2)CC1)NCc1ccccc1	HCV inhibitor inconclusive
CCCCn1c(N2CCCC2)nc2c1c(=O)[nH]c(=O)n2C	none
COc1ccc2c(CC(=O)Nc3ccccc3OC)coc2c1	none (no result: Vaccinia Venus, Vaccinia mCherry)
CCN1C(=O)[C@@H]2[C@@H](c3ccc(-c4ccc(Cl)c(Cl)c4)cc3)N3CCCC[C@@]3(C(=O)OC)[C@@H]2C1=O	Pf growth 96h inconclusive (no result: NS1 function inh)
CN1CCc2c(OCC(=O)N3CCCc4ccccc43)cccc2C1=O	Pf growth 96h inconclusive
COc1ccc(C2CC(c3ccccc3)=NN2S(=O)(=O)c2ccc(C)cc2)c(OC)c1 (configuration not stated)	NS1 function inh inconclusive, HCV inhibitor inconclusive, Pf growth 96h 12µM, Pf growth 48h inconclusive
COc1cc2c(cc1OC)C1=NC(=O)CN1C(SCc1ccc(C)cc1)=N2	NS1 function inh inconclusive, HCV inhibitor inconclusive, Pf growth 48h inconclusive
Cc1nnc(SCCn2c(N3CCN(Cc4ccccc4)CC3)nc3c2c(=O)[nH]c(=O)n3C)s1	Pf growth 96h 7.38µM, Pf growth 48h inconclusive (no result: Vaccinia Venus, Vaccinia mCherry)
COc1ccc2nc(NC(=O)c3ccoc3C)sc2c1	HCV inhibitor 14µM
Cc1nn(CC(=O)NCC2CCCO2)c(C)c1[N+](=O)[O-] (configuration not stated)	none (no result: Vaccinia Venus, Vaccinia mCherry)
Cc1[nH]c(-c2ccco2)nc1C(=O)O	Pf growth 96h 6.6µM (no result: Vaccinia Venus, Vaccinia mCherry)
CC1(C)CC(=O)C2=C(C1)N=C1c3ccccc3C(=O)C1C2c1ccc(Cl)cc1 (configuration not stated)	HCV inhibitor 13µM, Pf growth 96h inconclusive, Pf growth 48h inconclusive, Vaccinia Venus inconclusive, Vaccinia mCherry inconclusive
C[C@H](CO)N1C[C@H](C)[C@@H](CN(C)CC2CCOCC2)Oc2ncc(Br)cc2C1=O	none (no result: NS1 function inh, HCV inhibitor, Pf growth 96h, Pf growth 48h)
CCOc1ccccc1N1Cc2ccccc2C1	Pf growth 48h 7.4µM (no result: Pf growth 96h)
CN(Cc1cnc2nc(N)nc(N)c2n1)c1ccc(C(=O)NC(CCC(=O)O)C(=O)O)c2ccccc12 (configuration not stated)	Vaccinia Venus inconclusive, Vaccinia mCherry 3.16µM (no result: NS1 function inh, Pf growth 96h, Pf growth 48h)
CCCCCC1CC(CC(C)C(=O)Nc2nncs2)C(=O)O1 (configuration not stated)	Pf growth 96h inconclusive, Pf growth 48h inconclusive
Cc1ccc(C(c2cc(Cl)c3cccnc3c2O)N2CCN(C)CC2)cc1 (configuration not stated)	HCV inhibitor inconclusive, Pf growth 96h inconclusive, Pf growth 48h 4.1µM, Vaccinia Venus inconclusive, Vaccinia mCherry inconclusive
CN(C(=O)COC(=O)C12CC3CC(CC(C3)C1)C2)c1c(N)n(Cc2ccccc2)c(=O)[nH]c1=O	none (no result: NS1 function inh)
CCOC(=O)Cn1c(=O)c2c(nc(N3CCCCC3)n2Cc2ccccc2)n(C)c1=O	Pf growth 96h inconclusive, Pf growth 48h 5.2µM, Vaccinia Venus inconclusive (no result: Vaccinia mCherry)
Cc1ccccc1NC(=O)Nc1ccc(C(F)(F)F)cc1	HCV inhibitor inconclusive
Cc1ccccc1-n1nc(C)c2cc(C(=O)N3CCN(S(=O)(=O)c4ccc(Cl)cc4)CC3)sc21	HCV inhibitor inconclusive, Pf growth 96h 1.85µM, Pf growth 48h 5.22µM (no result: Vaccinia mCherry)
COC(=O)CNC(=O)C(NC(=O)OCc1ccccc1)C(C)C (configuration not stated)	Pf growth 96h inconclusive (no result: NS1 function inh, Vaccinia Venus, Vaccinia mCherry)
Cc1csc(SCC(=O)N(C)CC(=O)Nc2ccccc2Cl)n1	none (no result: NS1 function inh)
Cc1nnc(SCCn2c(N3CCC(Cc4ccccc4)CC3)nc3c2c(=O)[nH]c(=O)n3C)s1	HCV inhibitor inconclusive, Pf growth 96h 9.28µM, Pf growth 48h inconclusive
C=CCNC(=O)/C(C#N)=C/c1c(N2CCN(c3ccc(OC)cc3)CC2)nc2c(C)cccn2c1=O	Pf growth 96h inconclusive, Pf growth 48h 13.1µM (no result: Vaccinia Venus, Vaccinia mCherry)
COC(=O)c1c(-c2ccccc2)csc1NC(=O)c1c(-c2ccccc2)noc1C	HCV inhibitor inconclusive, Pf growth 96h inconclusive, Pf growth 48h 13.1µM, Vaccinia mCherry 6.31µM
CCCCC(=Nc1ccccc1OC)C1=C(O)CC(c2ccccc2)CC1=O (configuration not stated)	Pf growth 96h inconclusive
Cc1ccc(-c2csc(N(CCCN3CCOCC3)C(=O)c3ccco3)n2)cc1	HCV inhibitor 11.2µM, Pf growth 48h inconclusive
CCOC(=O)C1=C(Nc2ccc(Cl)cc2)OCC1=O	Pf growth 96h 2.6µM, Pf growth 48h 12µM
O=C1c2cccc(OCC(=O)N3CCCc4ccccc43)c2CCN1Cc1ccc(F)cc1	HCV inhibitor inconclusive, Pf growth 96h 10µM, Pf growth 48h inconclusive
CCN(CC)C(=O)[C@H]1C[C@H](CC(=O)NCCCN(C)C)C(=O)N2CCc3c([nH]c4ccc(Cl)cc34)[C@]12C	HCV inhibitor inconclusive, Vaccinia Venus inconclusive (no result: NS1 function inh, Pf growth 96h, Pf growth 48h)
Cc1ccc(S(=O)(=O)N2CCN(C(=O)c3cc4c(C)nn(-c5ccccc5)c4s3)CC2)cc1	Pf growth 96h inconclusive (no result: Pf growth 48h, Vaccinia Venus, Vaccinia mCherry)
C#CCOCCOCCOCCNc1nc(N2CCN(C(=O)CCCCCCCCCCNC(=O)[C@H]([C@@H](C)CC)n3cc(CCCCCN)nn3)CC2)nc(N2CCN(C(=O)CCCCCCCCCCNC(=O)[C@H](CCCCN)n3cc(CCCC(=O)O)nn3)CC2)n1	HCV inhibitor 11µM, Pf growth 96h inconclusive, Pf growth 48h 12µM, Vaccinia Venus inconclusive, Vaccinia mCherry inconclusive (no result: NS1 function inh)
CCOc1ccccc1NC(=S)NCc1cccn1C	none (no result: NS1 function inh)
Cc1nn(-c2ccccc2)c(C)c1/C=N/N1CCN(c2ccccc2)CC1	HCV inhibitor inconclusive (no result: Vaccinia Venus, Vaccinia mCherry)
CCC(=O)N1c2ccc(S(=O)(=O)NC3CCCCC3)cc2CC1C (configuration not stated)	Pf growth 96h 10µM (no result: Vaccinia Venus, Vaccinia mCherry)
COc1ccc(C2C(C(=O)NCc3ccco3)c3ccccc3C(=O)N2C)cc1 (configuration not stated)	Pf growth 96h inconclusive (no result: NS1 function inh)
OC(CN1CCN(c2ccccn2)CC1)Cn1c2ccccc2c2ccccc21 (configuration not stated)	HCV inhibitor inconclusive, Pf growth 96h 1.9µM, Pf growth 48h inconclusive (no result: Vaccinia Venus, Vaccinia mCherry)
O=C(CN1CCN(c2ccccc2O)CC1)Nc1ccc2c(c1)OCCCO2	Pf growth 48h 13.1µM (no result: NS1 function inh, Vaccinia Venus, Vaccinia mCherry)
CC(=O)N1c2ccc(S(=O)(=O)N(C)CC(=O)NC(C)c3ccccc3)cc2CC1C (configuration not stated)	HCV inhibitor inconclusive, Pf growth 96h 9.3µM
O=C1OCC(c2ccccc2)=C1c1ccccc1	none
CCN(C[C@H]1N[C@@](Cc2ccccc2)(C(=O)OC)[C@H]2C(=O)N(Cc3ccccc3)C(=O)[C@@H]12)S(=O)(=O)c1ccccc1	HCV inhibitor inconclusive (no result: NS1 function inh, Pf growth 96h, Pf growth 48h)
COc1cc(OC)cc(C(=O)NC2CCSc3ccccc32)c1 (configuration not stated)	Pf growth 96h inconclusive (no result: Vaccinia Venus, Vaccinia mCherry)
O=C1CCc2cc(S(=O)(=O)NC(C(=O)Nc3cccc(F)c3)c3ccccc3)ccc2N1 (configuration not stated)	none (no result: NS1 function inh, HCV inhibitor, Pf growth 96h, Pf growth 48h)
O=C(c1ccccc1)N1CCC(c2nc3c(nnn3Cc3ccccc3Cl)c(=O)[nH]2)CC1	Pf growth 96h 8.3µM (no result: Pf growth 48h)
CC1CCN(CC(=O)N2c3ccccc3CCc3ccccc32)CC1	Pf growth 48h 15µM (no result: Vaccinia Venus, Vaccinia mCherry)
O=c1c2ccccc2nc(COc2ccccc2)n1/N=C/c1ccc(O)c(O)c1	HCV inhibitor inconclusive, Pf growth 96h inconclusive, Pf growth 48h inconclusive (no result: Vaccinia Venus, Vaccinia mCherry)
C[C@H](CO)N1C[C@H](C)[C@H](CN(C)C)Oc2ccc(NS(=O)(=O)c3ccc(F)cc3)cc2CC1=O	none (no result: NS1 function inh, Pf growth 96h, Pf growth 48h)
COc1ccccc1NC(=O)c1sc2ncn(Cc3cccc4ccccc34)c(=O)c2c1C	Pf growth 96h 9.3µM
CC(=O)N1CCc2c(sc(NC(=O)C3CC3)c2-c2nc3ccccc3s2)C1	NS1 function inh inconclusive, HCV inhibitor 13µM, Pf growth 48h inconclusive, Vaccinia Venus inconclusive, Vaccinia mCherry inconclusive
Cc1c(NC(=O)Cc2noc3ccccc23)cccc1[N+](=O)[O-]	none (no result: NS1 function inh)

Screening data as filed in PubChem.
